Screens deposited in PubChem BioAssay by National Center for Advancing Translational Sciences (NCATS).
NPC1 prom act: qHTS Assay for NPC1 Promoter Activators; Huh7 NPC1 promoter luciferase reporter, 24 h; Potency, µM (top dose mostly 9.22 µM), without a hit: at the top dose activation, most hits filed as activators; 2.4% of 320,000 active; AID 485313, 2010; note: % of control where 0% means no effect; nearly all actives have a fitted effect of over 60% in size
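NPC1 promoter–luciferase Huh7 cells; 24 h compound; luminescence.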
Rab9 promoter act: qHTS Assay for Rab9 Promoter Activators | Huh7 Rab9 promoter-luciferase reporter, luminescence, 24 h | Potency, µM (top dose mostly 9.22 µM), inactives show at the highest dose activation, negative = inhibition, usual class: activators | 2.8% of 320,000 active; note: % of control where 0% means no effect; nearly all actives have a fitted effect of over 60% in size
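Huh7 reporter line, Rab9 promoter upstream of luciferase. Compound exposure 24 h at 37 °C in reduced-serum medium with 10% FBS. Read-out: luminescence.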
ELG1 genotoxic: qHTS screen for small molecules that induce genotoxicity in human embryonic kidney (HEK293T) cells expressing luciferase-tagged ELG1; 1.3% of 330,000 active; HEK293T ELG1-luciferase reporter, luminescence, 16 h; AID 504466, 2011; Potency, µM (series often up to 46 µM), for inactives: at the top dose activity change, positive = activation, hits mostly activators; note: % of control where 0% means no effect; nearly all actives have a fitted effect of over 60% in size
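Genotoxic stress is detected as increased luminescence from luciferase-tagged ELG1 in HEK293T cells, measured with ONE-Glo after a 16 hr treatment at 37 °C.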
FLuc counter: qHTS profiling assay for firefly luciferase inhibitor/activator using purifed enzyme and Km concentrations of substrates (counterscreen for miR-21 project). Luciferin 4-monooxygenase (Photinus pyralis), P08659. purified FLuc, Km substrates, luminescence inhibition. Potency, µM (titrated, usually from 57.5 µM), for inactives: at the top dose activity change, negative = inhibition, usual class: inhibitors. 6.9% of 360,000 active;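 note: plate controls were vehicle for no effect and reference inhibitor for full effect; nearly all actives have a fitted effect of over 55% in size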
Target sequence (P08659 whole entry, looked up): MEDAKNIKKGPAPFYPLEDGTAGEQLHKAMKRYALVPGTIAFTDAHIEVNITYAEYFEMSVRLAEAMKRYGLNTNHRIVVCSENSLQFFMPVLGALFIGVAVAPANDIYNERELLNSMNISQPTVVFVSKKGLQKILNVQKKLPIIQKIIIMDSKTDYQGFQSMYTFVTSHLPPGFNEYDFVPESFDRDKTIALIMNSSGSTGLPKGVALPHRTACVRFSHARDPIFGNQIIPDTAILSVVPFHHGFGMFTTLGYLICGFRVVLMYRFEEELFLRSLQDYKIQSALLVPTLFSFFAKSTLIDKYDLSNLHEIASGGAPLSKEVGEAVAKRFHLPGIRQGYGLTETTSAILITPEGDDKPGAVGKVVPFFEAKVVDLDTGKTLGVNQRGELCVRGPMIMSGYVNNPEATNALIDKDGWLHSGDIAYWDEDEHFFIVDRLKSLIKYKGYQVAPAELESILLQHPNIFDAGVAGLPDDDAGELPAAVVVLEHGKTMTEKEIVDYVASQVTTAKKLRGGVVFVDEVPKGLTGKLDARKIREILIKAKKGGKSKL
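Purified P. pyralis luciferase, 10 nM final, with Km-level 10 uM D-luciferin and 10 uM ATP in 50 mM Tris acetate pH 7.5, 10 mM Mg acetate, 0.01% Tween-20, 0.05% BSA; 6-point qHTS titration about 60 µM downward; luminescence read.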
SMN2 splice up: qHTS Assay for Enhancers of SMN2 Splice Variant Expression; HEK293 SMN2-luciferase splicing reporter, luminescence, 30-36 h; Potency, µM (highest dose often 46.1 µM), for the others: at the top dose activity change, positive = activation, most hits filed as activators; AID 1458, 2008; 2.8% of 210,000 active; note: % of control where 0% means no effect; nearly all actives have a fitted effect of over 55% in size
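HEK293 cells carry an SMN2 minigene-luciferase reporter in which exon 7 inclusion puts luciferase in frame. Cells were seeded at 2000 cells/well, attached for 10-12 hours, then exposed to compounds for 30-36 hours at 37C before ONE-Glo luminescence.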
KinaseGlo FLuc: Counterscreen for Luciferase (Kinase-Glo TM) Inhibition; Luciferin 4-monooxygenase (Photuris pensylvanica), Q27757; Kinase-Glo luciferase, ATP luminescence, 8 min; Potency, µM (doses to about 38.3 µM), for the others: at the top dose activity change, negative = inhibition, usual class: inhibitors; 0.28% of 200,000 active; AID 1379, 2008; note: % is set by controls: 0 for no effect and ±100 for the full control effect; nearly all actives have a fitted effect of over 60% in size
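Compounds were added to a substrate mix at pH 7.2 (50 mM imidazole, 10 uM ATP, within the enzyme's linear range), followed by Kinase-Glo detection reagent; luminescence was measured after 8 minutes at ambient temperature.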
* hit, by the source's call; ? = inconclusive; · = no result shown; ! = not active in a repeat; [ ] = dose if it differs, or a comment. Sampled rows, rich in hits. Any-hit rate of the full collection: about 7.5%. Calls come from the whole dose curve; as a rule, active = well fitted curve in the direction sought with a large enough effect; inconclusive = small, poorly fitted or top-dose-only effect, or another doubt; inactive = no such curve, though single readings can be large; an effect the other way counts as inactive or inconclusive. Potency is the fitted concentration of half-maximal effect.

SMILES | NPC1 prom act | Rab9 promoter act | ELG1 genotoxic | FLuc counter | SMN2 splice up | KinaseGlo FLuc
CCn1nc(C)c(/C=N/NC(=O)Cn2nccc2C)c1C | 27% | 25% | ? | ? | 20% | -4%
O=c1[nH]c(/C=C/c2ccc(Br)cc2)nc2ccccc12 | 0.32µM* | 0.4µM* | ? | 0.17µM* | · | ·
Cc1cc(C(=O)COc2ccc(F)cc2Br)c(C)n1C1CC1 | 17% | ? | 0% | 11µM* | · | ·
O=C(OCc1c(-c2ccccc2)ncc2ccccc12)N1CCOCC1 | -2% | -4% | 5% | 2.7µM* | · | ·
O=C(NCc1ccccn1)Nc1cccc(NC(=O)NCc2ccccn2)c1 | -4% | 2% | ? | ? | ? | -2%
CCC1CN(C(=O)N2CCC(C(=O)Nc3ccccc3F)CC2)c2ccccc2O1 (stereo unspecified) | -1% | 3% | -3% | 11µM*! | · | ·
O=C(Nc1ccccc1)c1cn2ccccc2n1 | 0.32µM* | 0.2µM* | ? | 0.95µM* | · | ·
O=C(/C=C/c1ccco1)Nc1ccc(C(=O)N2CCOCC2)cc1 | 10% | 3% | 3% | ? | 21% | -4%
O=C(NNc1nc(-c2ccc(Cl)cc2)cs1)c1ccco1 | 14% | 25% | 1% | 24µM* | 19% | 1%
Cc1cccn2cc(-c3ccc(S(=O)(=O)N4CCCCC4)cc3)nc12 | 0% | 0% | -4% | 0% | · | -2%
O=C(N/N=C/c1cccc([N+](=O)[O-])c1)c1ccc(CN2CCOCC2)cc1 | -1% | 13% | -4% | ? | 3%[1.84 µM] | -3%
O=C(NC1CCCCC1)C(=S)NCc1ccccc1 | ? | ? | 17% | 21µM* | ? | -1%
COc1cccc(NC(=O)Cn2c(=O)n(-c3ccc(CC(=O)NCC4CCCO4)cc3)c(=O)c3ccccc32)c1 (stereo unspecified) | · | · | · | 3% | -7% | ·
Cc1cccc(NC(=O)Nc2ccc(C)cc2Br)c1 | ? | ? | ? | ? | 13µM* | -2%
CCc1ccc(NC(=O)c2cc(C)no2)cc1 | ? | ? | ? | 12µM* | · | ·
Cc1ccc(C(=O)Nc2ccc(NC(=O)c3ccco3)c(C)c2)cc1 | 21% | 30% | ? | 5.4µM* | · | ·
Cc1cccc(Cn2c(CN3CCC(C(=O)NCCc4ccccc4)CC3)cc3ccccc32)c1 | · | · | · | -2% | · | ·
CC(C)(C)c1ccc(C(=O)NCC(=O)OCC(=O)N2CCCC2)cc1 | -1% | -3% | 0% | 15µM* | · | ·
COCC(=O)Nc1ccc(C(C)C)cc1 | 27% | 26% | ? | 24µM* | ? | -7%
CC(C)(C)c1csc(NC(=O)c2cccnc2)n1 | -2% | 0% | -2% | ? | · | ·
COCc1cc(=O)n2c(-c3ccc(C)cc3)n[nH]c2n1 | 19% | 3% | 11% | 9.5µM* | ? | 1%
Cc1cccc(C(=O)Oc2c(Sc3ccccc3)c(C)nn2C(C)(C)C)c1 | · | · | · | 0% | 6% | ·
O=C1CCc2ccc(NS(=O)(=O)c3ccc(F)cc3)cc2N1 | 0% | 13% | 18µM* | -5% | ? | 1%
CCn1c(CN2CCOCC2)nc2cc(NC(=O)c3ccccc3[N+](=O)[O-])ccc21 | · | · | · | 0% | · | ·
c1ccc(CN2CCN(c3nc4ccccc4c4ccccc34)CC2)cc1 | 2% | -4% | -6% | 0% | -19% | -1%
SMILES | NPC1 prom act | Rab9 promoter act | ELG1 genotoxic | FLuc counter | SMN2 splice up | KinaseGlo FLuc
CCOc1ccc(NC(=O)NCCc2c(C)nn(C)c2C)cc1 | · | · | · | -3% | · | ·
CC1CCCN(C(=O)CNC(=O)c2cccs2)C1 (stereo unspecified) | 4µM* | ? | 22% | ? | · | ·
Cc1noc(C)c1COc1cccc(C(=O)Nc2ccc3c(c2)OCO3)c1 | 5% | 17% | 25% | ? | 26% | -8%
COc1cc(COC(=O)Oc2ccc(CNC(C)=O)cc2OC)c([N+](=O)[O-])cc1OC | -3% | -5% | 4% | -4% | · | ·
CC(NC(=O)c1noc2c1CCCC2)c1ccccc1 (stereo unspecified) | -1% | -4% | -1% | -3% | -17% | -5%
Nn1c(SCc2cccc(F)c2)nnc1-c1cccnc1 | 1% | 10% | 5% | 3% | · | ·
O=C(COc1ccccc1)Nc1ccc2[nH]ncc2c1 | 15% | 0% | -6% | ? | · | ·
COc1ccc2c(c1)CC/C(=C/c1ccccn1)C2=O | ? | ? | 15% | 5.4µM* | · | ·
O=C(/C=C/c1ccc(Cl)cc1Cl)OCC(=O)N1CCCC1 | -4% | 12% | 4% | 15µM* | · | ·
CCOC(=O)c1ccc(NC(=O)c2c(NCc3cccc(OC)c3OC)sc3c2CCC3)cc1 | · | · | · | 6% | · | ·
Fc1ccc(-c2cnn3c(-c4cccs4)ccnc23)cc1 | 4.5µM* | 4µM* | 7% | 0.76µM* | 3.2µM* | -11%
CCOC(=O)C1CCCN(C(=O)c2cc(Nc3ccc(OC)c(OC)c3)nc3ccccc23)C1 (stereo unspecified) | -1% | 5% | -6% | 11µM* | 0% | -4%
Cn1ccnc1SCC(=O)Nc1ccc2ccccc2c1 | 1.3µM* | 1.6µM* | 1.3µM* | 5.4µM* | 6.3µM* | 0%
CC1(C(=O)Nc2nc3ccccc3s2)CC1(Br)Br (stereo unspecified) | ? | ? | ? | 21µM* | · | ·
CC(C)c1cc(C(=O)Nc2cccc(Cl)c2)no1 | 0.89µM* | 0.89µM* | ? | 0.95µM* | 11µM* | -26%
Nc1nn2c(-c3ccccc3)cc(=O)[nH]c2c1N=Nc1ccc(Br)cc1 | -1% | 2% | -13% | 21µM* | -58% | 0%
C(=N\Nc1ccccc1)/c1ccc(N2CCOCC2)cc1 | 3.2µM* | 2.8µM* | ? | 7.6µM* | 18µM* | -3%
COc1cccc(C(=O)Nc2cc(C(F)(F)F)ccc2Cl)c1 | 1% | 1% | -1% | ? | -14% | -5%
COc1ccc(NC(=O)Nc2ccc3oc(C)nc3c2)cc1 | 30% | ? | ? | 12µM* | · | -2%
O=C(Nc1ccc(F)cc1)Nc1cccnc1 | 10% | 4% | 1% | 17µM* | · | ·
COc1ccc(-c2nc(SCC(=O)NCCc3ccccc3)n[nH]2)cc1 | · | · | · | 17µM* | · | ·
COc1cccc(/C=C2\C(=O)C(=O)c3ccccc32)c1 | -2% | -3% | 4% | 21µM* | 16% | 0%
